# This is one part of a sample in which hits are shown more often than they occur.
# Measles inh = inhibitors of measles virus growth in cells, primary screen, measles RdRp inhibitor project, cell-based, single point, HTS | actives 0.1% (n = 33,000) | z-score (test concentration not listed) | infected Vero cells, GFP fluorescence, 64 h; stronger effect = lower value; in the data active means z-score below about -3
# * = called active by the depositor.
SMILES,Measles inh
COc1ccc(C=Cc2nc3ccccc3c(=O)n2-c2ccc(C)cc2C)cc1,0.2
O=c1c2ccccc2nc(C=Cc2ccccc2)n1-c1cccc([N+](=O)[O-])c1,-1.1
O=C(O)Cn1cnc([N+](=O)[O-])c1[N+](=O)[O-],1.9
Cc1ccc(-n2c(C=Cc3cccc(F)c3)nc3ccccc3c2=O)c(C)c1,-3.2*
Cc1ccc(-n2c(C=Cc3ccccc3)nc3ccccc3c2=O)c(C)c1,-0.69
